Here are results for 46 compounds from PubChem BioAssay AID1645870 (National Center for Advancing Translational Sciences (NCATS), 2021).

Values joined by “and” are separate entries in the source; they are usually repeats but may differ in a detail not shown here. Identical values can stand only once. Out of some 59,000 compounds screened, about 1,500 (2.5%) were called active. Another 10% or so got no clear call; they are omitted. Calls come from the whole dose curve; as a rule, active = well fitted inhibition curve with a large enough effect; inconclusive = small, poorly fitted or top-dose-only effect; inactive = flat fitted curve, though single readings scatter. Many of the other results were omitted from the sample, so actives are more common in it than they were. Some structures have more than one record in an assay (separate samples or runs), and their calls can disagree.
Potency is the fitted concentration of half-maximal effect.

Chain of N-terminal Xaa-Pro-Lys N-methyltransferase 1 (Homo sapiens) (Q9BV86 whole entry, looked up): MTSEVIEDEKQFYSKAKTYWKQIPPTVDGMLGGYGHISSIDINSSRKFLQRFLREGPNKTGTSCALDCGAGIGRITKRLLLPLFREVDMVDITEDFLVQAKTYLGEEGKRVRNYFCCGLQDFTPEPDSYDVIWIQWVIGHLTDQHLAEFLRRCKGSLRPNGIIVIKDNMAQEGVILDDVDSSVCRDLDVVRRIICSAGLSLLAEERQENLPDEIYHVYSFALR

The target of this assay is N-terminal Xaa-Pro-Lys N-methyltransferase 1 (Homo sapiens) (UniProt Q9BV86). The assay can be described thus: Primary qHTS for Inhibitors of N-terminal methyltransferase 1 (NTMT1): MTaseGlo Assay.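 For activity change, negative = inhibition: plate controls were DMSO vehicle for no effect and no enzyme for full effect.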 Note: nearly all actives have a fitted effect of over 65% in size. Conditions: NTMT1 MTase-Glo SAH luminescence, purified enzyme; series mostly up to 114 µM; activity change, negative = inhibition: at the top concentration. The text has this:
Assay Submitter (PI): Rong Huang Ph.D.
Purdue University, West Lafayette, IN 47907
The N-terminal methytransferase 1 is the first methyltransferase that methylates protein alpha-N-amines and plays an important role in regulating cell mitosis, chromatin interactions and DNA repair. It is observed to be over-expressed in various cancer patient tissues like malignant melanoma and colorectal cancer tissues. Knockdown of NTMT1 in cancer cells causes cell mitotic defects and enhances sensitivity to DNA damaging chemotherapeutics. […] These critical cellular processes in which NTMT1 is implicated, coupled with emerging links to cellular dysfunction, strengthen the inference that NTMT1 is a compelling novel anticancer target. Progress have been made in understanding the molecular properties of NTMT1 and the biological consequences of protein alpha-N-terminal methylation, but there are no specific small molecule probes available for NTMT1 to fully characterize its MTase activity. To address this unmet need, a panel of assay is created and established to enable quantitative high-throughput screening (qHTS) for novel, potent, and selective small molecule NTMT1 inhibitors. Two orthogonal qHTS that use different reagents (ThioGlo vs. MTaseGlo) are developed for primary robotic screening against the NCATS chemical library of more than 400,000 small molecules. Identified inhibitors are reacquired, validated, and further characterized.
MTaseGlo Assay is a luminescence screen that measure the activity of methyltransferases based on the reaction product S-adenosyl homocysteine (SAH). The substrate SAM is converted to SAH upon enzyme activation. MTase-Glo reagent and detection solution convert SAH to ATP and measure the light from the luciferase reaction.
Materials: NTMT1 enzyme, substrate SPKRIA, control peptide RCC1-6 is provided by the Huang laboratory.
SEQUENCE No. (e.g., 1, 2, 3, etc.); […] (e.g., Cells, Incubation, Reagent, etc.); VALUE; DESCRIPTION
1; Enzyme; 3 uL; Dispense enzyme mixture (final concentrations of 125 nM NTMT1 and 100 uM SAM) into Greiner 1536-well white / solid bottom assay plate (Greiner Bio One, Monroe, NC).
2; Compounds; 23 nL; Compounds and controls were transferred via a Kalypsys Pin Tool (Wako USA) equipped with a 1536-slotted pin array (Wako Automation, Richmond, VA)
3; Incubation; 15 min; Incubate at room temperature
4; Substrate; 1 uL; Dispense 1 uL of substrate at final concentration of 1 uM. Buffer solution was dispensed in control wells. The assay plate was covered with metal lids.
5; Incubation; 30 min; Incubate at room temperature, protected from lights.
6; Reagent; 1 uL; Dispensed 5x MTase-Glo detection reagent (R) into the assay plate. The plate was covered with metal lids.
7; Incubation; 30 min; Incubate the assay plates at room temperature in the dark to allow for SAH to be converted to ADP.
8; Reagent; 5 uL; Dispense 5 uL of 1x MTase-Glo Detection Solution (R) to allow for ADP to be converted to ATP which was then detected with a luciferase reaction.
9; Centrifuge; 15 sec; Centrifuge the assay plate for 15 seconds at 1000 RPM.
10; Incubation; 30 min; Assay plates were incubation at room temperature in the dark.
11; Detection; Luminescence; Plates were read on ViewLux detector (PerkinElmer). Data were normalized to no-enzyme (0% activity) and no-inhibitor (DMSO; 100%) controls, and the resulting percent inhibition data were fitted to a 4-parameter Hill equation using GraphPad Prism.
Consider `CC(C)C(=O)Nc1nc2c(s1)CC(C(C)(C)C)CC2` (stereo unspecified), for which the Potency was 79.4 µM (active).
On to `O=S1(=O)N=C(Oc2cccc(Br)c2)c2ccccc21`, for which the “activity change, negative = inhibition” value is -6.08% (inactive).
The same measure, in the same setting: for `CCOC(=O)c1c(CNCc2ccccc2F)c2sc(C)cc2n1C` the value was -4.22% (inactive); for `CCOc1cccc(-c2cc(-c3n[nH]c(=O)n3CC)c3ccccc3n2)c1`, -2.86% (inactive).
On the same count and under the same terms, next, `N#Cc1ccccc1CNc1nc2ncc(Br)cc2[nH]1`: 11.6% (inactive); `COc1ccc(C2Nc3ccccc3C(=O)N2Cc2cccc(OC)c2OC)cc1COc1c(C)cc(NC(C)=O)cc1C` (stereo unspecified): -0.852% (inactive).
In the case of `COc1ccc2c(c1)Cc1sc(NC(=O)c3ccccc3Br)nc1-2`, the Potency was 50.1 µM (active).
For the compound `Cc1sc(NC(=O)Cc2ccc3c(c2)OCO3)nc1-c1ccc2c(c1)CCN2`, the “activity change, negative = inhibition” value was 4.99% (inactive).
As for `O=C(NC(c1ccco1)c1cc(Cl)c2cccnc2c1O)c1ccccc1` (stereo unspecified), the “activity change, negative = inhibition” value was 18.9% (inactive).
Turning to `O=C(NCc1ccc(Cl)c(Cl)c1)Nc1nnc(-c2ccncc2)s1`, the “activity change, negative = inhibition” value is -20.2% (inactive).
As for `CCc1ccc(-c2nn3c(C)nnc3s2)cc1NC(=O)c1ccc(-c2cccc(Cl)c2)o1`, the activity change, negative = inhibition was -1.59% [at 57.5 µM] (inactive).
Regarding `Cc1cc(C(=O)Nc2cccc(C(F)(F)F)c2)c2c(C)nn(-c3cccc(F)c3)c2n1`, the “activity change, negative = inhibition” value is -2.97% (inactive).
With `COc1ccc(Cn2ccn(CC(=O)Nc3cc(C)ccc3C)c(=O)c2=O)cc1`, the Potency was 79.4 µM (active).
Same read-out and setting: for `CCOc1cc(CCNC(=O)c2cc3sccc3n2Cc2ccccc2)cc(F)c1OCC` the value was “inactive”; for `Nc1ncnc2c1c(I)cn2[C@@H]1C[C@H](N)[C@@H](O)[C@H]1O`, 2.51 µM (active).
As to `CNc1oc(-c2ccc(-c3ccccc3)cc2)nc1C#N`, the “activity change, negative = inhibition” value is -2.96% (inactive).
`C=CC(=O)Nc1ccc2ncnc(Nc3ccc(OCc4cccc(F)c4)c(Cl)c3)c2c1`: the “activity change, negative = inhibition” value was -22% [at 57.5 µM] (inactive).
Same read-out and setting: for `CCOc1cc2[nH]c(=O)n(Cc3ccc(C(=O)NCCN(CC)CC)cc3)c(=O)c2cc1OCC` the value was 0.768% (inactive).
Take `O=C(Nc1nc2c(s1)CCCC2)c1ccccc1F`: the Potency was 35.5 µM (active).
Regarding `Fc1ccc(Cl)cc1-c1nc(Nc2ccncc2)c2nccnc2n1`, the Potency result is “inactive and 39.8 µM (active)”.
Consider `CCNC(=O)C#Cc1ccc2c(C(=Nc3ccc(CN(C)C)cc3)c3ccccc3)c(O)[nH]c2c1`, for which the Potency is 31.6 µM (active).
With `CCN(CC)CCNC(=O)c1cc(S(C)(=O)=O)ccc1OC`, the “activity change, negative = inhibition” value was 10.6% [at 57.5 µM] (inactive).
The same measure, in the same setting: next, `O=C(Nc1nnc(-c2ccncc2)s1)Nc1cc(C(F)(F)F)ccc1F`: 4.26% (inactive).
Take `CCCN1CCN(CCCNC(=O)c2ccc3nc(Cc4ccccc4)oc3c2)CC1`: the “activity change, negative = inhibition” value was 1.05% (inactive).
Still for that read-out and setting: for `O=C(Nc1ncc(Cc2ccc(C(F)(F)F)cc2)s1)c1ccc(-c2ccc([N+](=O)[O-])cc2)o1` the value was 18.1% (inactive); for `Cc1ccccc1NC(=O)c1c(NC(=O)c2ccccc2F)sc2c1CCC(C)C2` (stereo unspecified), 22.5% (inactive).
Take `CC(C)(O)c1ccccc1CC[C@H](SCC1(CC(=O)O)CC1)c1cccc(/C=C/c2ccc3ccc(Cl)cc3n2)c1`: the “activity change, negative = inhibition” value was 1.1% (inactive).
On the same count and under the same terms, for `CCOc1ccc(CCNC(=O)c2cnon2)cc1OCC` the value was 12.9% (inactive).
Same read-out and setting: next, `Cc1nc(-c2ccccc2C(C)C)nc(NCc2ccc(-c3cccnc3)cc2)c1C`: 6.7% [at 57.5 µM] (inactive).
On the same count and under the same terms, next, `O=C(CNC(=O)c1ccccc1)OC(C(=O)Nc1cc([N+](=O)[O-])ccc1F)c1ccccc1` (stereo unspecified): 9.09% (inactive).
Take `Cc1cc(Oc2ccc3nc(COc4ccc(CC5SC(=O)NC5=O)cc4)n(C)c3c2)cc(C)c1N` (stereo unspecified): the “activity change, negative = inhibition” value is -20.2% (inactive).
Same read-out and setting: next, `C[C@H](NC(=O)c1c(N)nn2cccnc12)c1cc2cccc(C#Cc3cnn(C)c3)c2c(=O)n1-c1ccccc1`: 8.45% [at 57.5 µM] (inactive).
As for `Cc1cccc(N2CCN(C(=O)c3cc4c(=O)oc5ccccc5c4s3)CC2C)c1` (stereo unspecified), the “activity change, negative = inhibition” value is 1.45% (inactive).
Turning to `Nc1ccccc1N`, the Potency was 22.4 µM (active).
As for `Cc1cc(Nc2cccc(C(F)(F)F)c2)nc2ccc(NC(=O)c3ccc(=O)[nH]c3)cc12`, the “activity change, negative = inhibition” value is 0.753% (inactive).
For `O=C(Nc1ccccn1)c1sc2ccc([N+](=O)[O-])cc2c1Cl`, the “activity change, negative = inhibition” value was 3.22% (inactive).
As to `CC(C)c1ccc(C2CC(=O)N3CN(C4CCCCC4)CSC3=C2C#N)cc1` (stereo unspecified), the Potency was 11.2 µM (active).
Turning to `N#CN1CCC(NC(=O)c2ccc(F)cc2)CC1`, the “activity change, negative = inhibition” value was 10.9% (inactive).
Still for that read-out and setting: for `COc1ccc(C2Nc3ccccc3C(=O)N2Cc2ccccc2)cc1COc1ccc(C(N)=O)cc1` (stereo unspecified) the value was 16% [at 57.5 µM] (inactive).
Same read-out and setting: next, `Cc1ccc(N[S+](=O)([O-])c2cc3c(cc2N[C@@H](C)CO)NC(=O)CC3)cc1N[C@@H](C)CO`: -11.2% (inactive).
Regarding `CN(CC(F)(F)F)c1nc(NCc2ccc(-c3cccnc3)cc2)c2ccccc2n1`, the “activity change, negative = inhibition” value was 25.3% (inactive).
Still for that read-out and setting: next, `Cn1cnc(CN=C2NC3=C(C(=O)CCC3)C(c3[nH]ncc3Cl)N2)c1` (stereo unspecified): 7.29% (inactive).
On to `COC(=O)c1ccc(NC(=O)c2cc(-c3ccc(C)c(C)c3)nc3ccccc23)cc1`, for which the “activity change, negative = inhibition” value was 4.26% (inactive).
The same measure, in the same setting: for `NC(=O)c1cnc2[nH]ccc2c1NC1C2CC3C[C@H]1CC(O)(C3)C2` (stereo partly specified) the value was -9.6% (inactive); for `N#Cc1c(N)nc(N)nc1N[C@H](c1nc2c(F)ccc(Cl)c2c(=O)n1-c1cccnc1)C1CC1`, 6.73% (inactive).
The same measure, in the same setting: next, `O=C(NCCc1nc2ccccc2n1CCOc1cccc(Br)c1)C1CCCCC1`: -15.1% [at 57.5 µM] (inactive).
